Test results published in PubChem BioAssay AID651616 (The Scripps Research Institute Molecular Screening Center, 2012).
Hit rate of the full screen: of about 5,600 compounds, about 4,400 (79%) were called active. The set was probably picked from earlier hits. These entries were drawn from the full list. Unmarked numbers belong to inactive results. No stated cut-off is given here; in the data, active means inhibition above about 27%; inactive means the rest.

target: Fructose-bisphosphate aldolase (Mycobacterium tuberculosis (strain ATCC 25618 / H37Rv)) (UniProt P9WQA3); experiment: M. tuberculosis aldolase blockers, biochemical, fluorescence, strain H37Rv, confirmation (AID 651616);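 further: 0% = vehicle wells and 100% = reference inhibitor wells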; conditions: purified M. tuberculosis FBA, fluorescence read-out, at 1 µM, active compounds read high
Sequence (P9WQA3 whole entry, looked up): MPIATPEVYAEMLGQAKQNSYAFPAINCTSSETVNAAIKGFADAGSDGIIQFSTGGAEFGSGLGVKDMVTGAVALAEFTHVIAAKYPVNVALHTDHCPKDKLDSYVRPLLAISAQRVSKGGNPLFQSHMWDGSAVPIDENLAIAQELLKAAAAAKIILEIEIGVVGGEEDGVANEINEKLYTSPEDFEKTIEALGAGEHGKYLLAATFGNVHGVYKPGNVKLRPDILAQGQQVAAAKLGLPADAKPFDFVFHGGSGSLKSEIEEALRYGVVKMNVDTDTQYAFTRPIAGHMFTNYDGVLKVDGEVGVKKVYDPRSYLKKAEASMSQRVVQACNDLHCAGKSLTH

Row | SMILES | inhibition
1 | O=C(NCCN1CCN(Cc2ccccc2)CC1)c1cc2c(=O)[nH]c3ccccc3c2s1 | 133% (active)
2 | COc1ccc(-c2ccc(C(=O)NC(C)C)c3occc23)c(C)c1 | 112% (active)
3 | Cc1noc(C)c1COc1ccc2ccc(=O)oc2c1 | 55.1% (active)
4 | CC(=O)Nc1ccc(-c2nc3ccccc3o2)cc1 | 8.14%
5 | COC(=O)c1c(C)c(C)nc(N)c1C#N | 56.3% (active)
6 | Cc1ccc(Cn2c(C)nc3c(c2=O)c2nc4ccccc4nc2n3Cc2ccco2)cc1 | 55% (active)
7 | COc1ccccc1N1N=C(c2cccs2)CC1c1ccccc1 (configuration not stated) | 46.8% (active)
8 | COc1cccc(NC(=O)CN(C)C(=O)/C=C/c2cc(OC)ccc2OC)c1 | 105% (active)
9 | COCCNc1cc(-c2ccccc2)nc2cc(-c3cccc(F)c3)nn12 | 133% (active)
10 | COc1ccc2oc(=O)c(C(=O)N3CCCC3)cc2c1 | 113% (active)
11 | CCN(C(=O)COC(=O)c1ccc(COc2ccc3c(C)cc(=O)oc3c2)cc1)C1CCS(=O)(=O)C1 (configuration not stated) | 4.73%
12 | COc1ccc(CNC(=O)c2c[nH]c3c(OC)cc(OC)cc3c2=O)cc1 | -2.04%
13 | CC(Nc1nc(N2CCOCC2)nc2ccccc12)c1ccccc1 (configuration not stated) | 56.5% (active)
14 | Cc1ccc2nc(-c3ccco3)c(Cc3cccc(Cl)c3)n2c1 | 94.1% (active)
15 | COCCCNC(=S)N(CCN(C)C)Cc1cc2cc3c(cc2[nH]c1=O)OCCO3 | 43.2% (active)
16 | COc1ccc(-c2ccc(C(=O)NCCN3CCOCC3)c3occc23)c(C)c1 | 72% (active)
17 | CCc1cc(=O)oc2c(C)c(OCC(=O)N3CC[C@@]4(O)CCCC[C@H]4C3)ccc12 | 130% (active)
18 | c1ccc2c(NC3C4CC5CC(C4)CC3C5)nc(N3CCOCC3)nc2c1 (configuration not stated) | 134% (active)
19 | N#Cc1c(N2CCCCC2)nc(N)c2c(N)nc(SCC(=O)O)cc12 | 11.2%
20 | O=C(Nc1cccc2ccccc12)N1CCN(Cc2ccc3c(c2)OCO3)CC1 | 72.6% (active)
21 | CCN(C(=O)Nc1cccc2ccccc12)c1ccccc1 | 164% (active)
22 | NC(=O)C1CCN(C(=O)COc2ccc3c4c(c(=O)oc3c2)CCC4)CC1 | -0.32%
23 | Cn1c(-c2ccco2)nc2cc3ccccc3cc21 | 46.4% (active)
24 | COc1cc(C(F)(F)F)nc2c(Br)c(C(C)(C)C)nn12 | 66.4% (active)

Row | SMILES | inhibition
25 | Cc1nc(NCCN)c(C#N)c2c1COC(C)(C)C2 | 88.6% (active)
26 | COc1ccc(-n2cc(CN(C)Cc3n[nH]c(=O)[nH]3)c(-c3cccc(F)c3)n2)cc1 | 44.3% (active)
27 | Cc1ccc(S(=O)(=O)N2CCN(C(=O)CSc3cc(C)ccc3C)CC2)c(C)c1 | 164% (active)
28 | CN(C)Cc1c(O)ccc2c(=O)c(-c3ccccc3Cl)coc12 | 9.64%
29 | Cc1cc(C)cc(NC(=O)CSc2ccccc2)c1 | 86.7% (active)
30 | Fc1ccc(N2N=C(c3cccs3)CC2c2ccco2)c(F)c1 (configuration not stated) | 1.22%
31 | O=C(NCCc1ccccc1)c1ccc2c(c1)N(Cc1ccccc1)CCS2 | 42.5% (active)
32 | CN(C)CCCNC(=O)c1ccc2[nH]c3ccccc3c2c1 | 103% (active)
33 | CN1C(=O)c2ccc(NC(=O)C3CCCCC3)cc2C1=O | 2.86%
34 | COc1ccc2nc(-c3ccccn3)ccc2c1 | 116% (active)
35 | C[C@H]1CN([C@@H](C)CO)C(=O)c2cc(Br)cnc2O[C@H]1CN(C)S(=O)(=O)c1cccs1 | 8.79%
36 | Cc1cccc(NC(=O)c2sc3nc(N4CCOCC4)c4c(c3c2N)CCCC4)c1 | 108% (active)
37 | CC(C)CN1CCNC(=O)C1CC(=O)N(C)CC1CCOCC1 (configuration not stated) | 138% (active)
38 | O=C(NCc1ccccc1)c1onc(CSc2nc3ccccc3[nH]2)c1C(=O)NCc1ccccc1 | 74.2% (active)
39 | COc1ccc2sc(-c3ccc(N(C)C)cc3)c(-c3ccc4cc[nH]c4c3)c2c1 | 59.8% (active)
40 | CC(C)(C)NC(=O)COc1ccc(CNc2ccc3[nH]c(=O)[nH]c3c2)cc1 | 1.48%
41 | Cc1ccc(NC(=O)CN(C)C(=O)COC(=O)c2nccnc2N)cc1 | 4.29%
42 | COc1cccc2sc3cc(NCC[C@@H]4CCCN4C)ccc3c(=O)c12 | 77.9% (active)
43 | CCCCn1c(-c2cccc(C)c2)nc2cc3[nH]c(=O)c(C(C)C)nc3cc21 | 34.1% (active)
44 | COc1ccc(-c2nc3cc(C)ccn3c2NC2CCCCC2)cc1SC1CCCCC1 | 53.2% (active)
45 | O=C(O)c1cccnc1Sc1ncnc2sc3c(c12)CCC3 | 59.7% (active)
46 | CC[C@@H]1Cc2cc(O)ccc2C2=C1c1ccc(O)cc1C[C@H]2CC | 109% (active)
47 | CN(C(=O)c1cc2c(=O)n3ccccc3nc2s1)C1CCCCC1 | 50.9% (active)
